# GCN5L2 inh: blocks human GCN5L2 histone acetyltransferase; Q92830; GCN5L2 HAT assay, ThioGlo1 CoA-SH fluorescence; Potency, µM (doses to about 58.9 µM), without a hit: top-dose activity change, negative = inhibition, usual class: inhibitors; 390,000 compounds, 0.21% hits; AID 504327
#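 Enzyme at 20nM final was mixed with library compounds for 15 min at room temperature. Peptide H3(1-25) at 75uM, acetyl-CoA at 70uM and ThioGlo1 at 50uM were then added. Plates were read immediately and after 20 min (Ex340nm/Em540nm).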
# RGS4 inhibitor: human RGS4 inhibition; Transcreener GDP fluorescence polarization, RGS4-accelerated GTP hydrolysis; Potency, µM (doses to about 114 µM), for the others: at the highest dose activity change, negative = inhibition, most hits filed as inhibitors; 390,000 compounds, 0.039% hits; AID 504845; note: nearly all actives have a fitted effect of over 75% in size
# Target sequence (P49798 whole entry, looked up): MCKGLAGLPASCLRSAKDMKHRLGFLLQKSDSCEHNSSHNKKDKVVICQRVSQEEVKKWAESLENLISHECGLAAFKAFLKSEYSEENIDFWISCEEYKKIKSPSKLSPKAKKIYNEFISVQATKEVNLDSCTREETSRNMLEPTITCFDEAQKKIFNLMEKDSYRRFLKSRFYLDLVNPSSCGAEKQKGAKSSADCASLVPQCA
#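 MLSMR compounds (23 nl, pin-transferred) preincubated 10 min at room temperature with a 500nM (2x) first reagent, then RGS4 at 900nM (2x) plus Transcreener GDP mix added; fluorescence polarization (620/688 nm) read before and after 90 min at 30 °C.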
# TDP1 block: inhibitors of human tyrosyl-DNA phosphodiesterase TDP1. recombinant TDP1, AlphaScreen DNA substrate cleavage. Q9NUW8. 350,000 compounds, 0.28% hits. Potency, µM (series often up to 130 µM), inactives show at the highest dose activity change, negative = inhibition, actives largely listed as inhibitors; note: nearly all actives have a fitted effect of over 40% in size
#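 Recombinant human Tdp1 (E. coli-expressed, 1 nM final) preincubated with compounds 15 min at room temperature, then 5'-biotin/3'-phosphotyrosine-FITC DNA substrate (15 nM final) added for 5 min. AlphaScreen beads (10 ug/ml final) added 10 min; cleavage lowers signal.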
# RECQ1 helicase: RECQ1 (human) helicase inhibition; Potency, µM (highest dose often 57.3 µM), for inactives: at the top dose activity, negative = inhibition, actives largely listed as inhibitors; 240,000 compounds, 0.54% hits; AID 2549; RECQ1 DNA unwinding, red fluorescence kinetic read; P46063;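 note: plate controls were vehicle for no effect and no enzyme for full effect; nearly all actives have a fitted effect of over 30% in size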
#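 RECQ1T1 50 nM; forked duplex (20 bp + 30-nt ss tails) 200 nM, ATP 2 mM final; pH 8.0, 2 mM MgCl2, 2.5 ug/ml poly(dI-dC); 15 min compound preincubation; discontinuous kinetic read over 2 h at RT.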
# BLM inh: Bloom syndrome helicase (human) inhibition; AID 2528; Potency, µM (titrated, usually from 56.1 µM), for the others: at the highest dose activity change, negative = inhibition, most hits filed as inhibitors; recombinant BLM DNA unwinding, fluorescence dequenching; 350,000 compounds, 0.2% hits;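 note: plate controls were vehicle for no effect and no enzyme for full effect; nearly all actives have a fitted effect of over 35% in size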
# APEX1 inh: APE1 (human) endonuclease inhibition; P27695; recombinant APE1, TAMRA/BHQ-2 abasic DNA cleavage fluorescence; Potency, µM (highest dose often 65.8 µM), for inactives: at the highest dose activity change, negative = inhibition, actives largely listed as inhibitors; 350,000 compounds, 0.35% hits; AID 2517;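 note: plate controls were vehicle for no effect and reference inhibitor for full effect; nearly all actives have a fitted effect of over 55% in size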
# Target sequence (P27695 whole entry, looked up): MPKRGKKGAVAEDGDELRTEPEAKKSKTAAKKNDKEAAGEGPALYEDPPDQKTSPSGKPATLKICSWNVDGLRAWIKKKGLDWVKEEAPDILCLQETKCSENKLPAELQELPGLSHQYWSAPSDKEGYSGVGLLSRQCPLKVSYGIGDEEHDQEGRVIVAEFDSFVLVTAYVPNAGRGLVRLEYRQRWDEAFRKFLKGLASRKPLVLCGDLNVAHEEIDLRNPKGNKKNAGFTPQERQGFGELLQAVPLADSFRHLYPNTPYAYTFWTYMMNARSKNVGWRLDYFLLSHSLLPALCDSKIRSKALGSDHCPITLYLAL
#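 Enzyme (0.75 nM final) and test compound are incubated 15 min at room temperature before adding 50 nM quenched THF abasic-site duplex. Cleavage dequenches TAMRA, followed at 525/598 nm over three reads one minute apart.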
# * marks the source's active call; other numbers are inactive results; i = inactive; ? = inconclusive; . = not tested or not shown; ! = not confirmed by another sample; [ ] = dose if it differs, or a comment. Hits are enriched below; roughly 0.87% of the tested compounds scored in any of these assays. Calls come from the whole dose curve; as a rule, active = well fitted curve in the direction sought with a large enough effect; inconclusive = small, poorly fitted or top-dose-only effect, or another doubt; inactive = no such curve, though single readings can be large; an effect the other way counts as inactive or inconclusive. Unless noted, % is set by controls: 0 for no effect and ±100 for the full control effect; potency is the fitted concentration of half-maximal effect.
SMILES,GCN5L2 inh,RGS4 inhibitor,TDP1 block,RECQ1 helicase,BLM inh,APEX1 inh
O=C1C(O)=C(O)C(=O)c2ccccc21,.,-38%,.,.,.,.
CC(C)(C)C(=O)Nc1ccc2c(c1)C(=O)C(=O)c1ccccc1-2,.,-42%,-6%,.,.,.
CCN(c1ccccc1)S(=O)(=O)c1ccc2[nH]cc(C(=O)N3CCOCC3)c(=O)c2c1,-15%,6%,50µM*,-2%,-4%,?
COc1ccccc1NC(=O)C(OC(=O)CNC(=O)c1ccccc1)c1ccccc1 (stereo not drawn),.,.,0%,.,.,.
O=C(NCCc1ccc(F)cc1)c1coc(=O)c(Br)c1,-3%,-2%,.,.,-3%,25%
CC(=O)N1CCOc2cc(S(=O)(=O)NCc3ccccc3Cl)c(Cl)cc21,-9%,-6%,6.3µM*,.,-5%,20%
Cc1ccc2c(CC(=O)OCc3cc(=O)n4c(n3)sc3ccccc34)coc2c1,-14%,0%[11.4 µM],25µM*,?,-16%,?
S=C([S-])NCCNC(=S)[S-].[Zn+2],.,.,14µM*,32µM*,.,16µM*
Cc1cc(SCC(=O)Nc2ccc(Cl)cc2)nc2ccccc12,-8%,0%,.,.,0%,.
CC(C)NS(=O)(=O)c1ccc2[nH]c3nc(SCC(=O)Nc4ccc(F)c(F)c4)nnc3c2c1,.,-10%,.,.,.,.
Brc1ccc2c(c1)OCCOCCOc1cc(Br)ccc1OCCOCCOCCO2,-7%,-22%,3%,-10%,16µM*,0%
COc1cc(/C=C(\C#N)C(N)=O)cc(CSc2nc3ccccc3s2)c1O,28µM*,-100%[56.9 µM],15%,18%,-5%,-2%
CCn1c(SCC(=O)N2c3ccccc3Sc3ccccc32)nnc1-c1ccco1,-6%,-17%,9%,-4%,0%,-2%
C=CCNC(=O)c1cc([N+](=O)[O-])cc2c(=O)[nH]c(Nc3ccc(Cl)c(Cl)c3)nc12,.,.,6%,7.1µM*,-19%,7.9µM*
Cc1ccc(NS(=O)(=O)c2cc3c(cc2/C=C/c2ccccc2)NC(=O)CO3)cc1C,.,.,0%,.,.,.
O=C(CNC(=O)c1ccc(Cl)cc1)OC(C(=O)Nc1cc(C(F)(F)F)ccc1Cl)c1ccccc1 (stereo not drawn),.,.,-1%,.,.,.
O=C(CCS(=O)(=O)c1nc(-c2ccc3c(c2)OCO3)cc(C(F)(F)F)n1)Nc1ccc(F)c(Cl)c1,-15%,-25%,6%,.,-4%,.
COc1ccc(-c2nn(-c3ccccc3)cc2/C=N/NC(=O)c2ccc3c(c2)OCO3)cc1,-12%,.,0%,-11%,-7%,-3%
CCCC[C@@H]1CCCO[C@@](C(=O)NCc2ccc(S(C)(=O)=O)cc2)(C(F)(F)F)C1,.,9%,10%,-7%,-3%,11%
CCOc1ccc(C(=O)NCCC(=O)NCCCC(=O)O)cc1,-4%,15%,2%,i,0%,-1%
N#C/C(=C\c1ccc(O)c(O)c1)C(=O)NCCc1ccccc1,-19%,19µM*!,16%[56.1 µM],?,.,7%
O=C(Cc1ccccc1)Nc1nc2ccc(Cl)cc2c2nc(-c3ccco3)nn12,6%,38µM*,6%,8%,5%,18%
CCCCCCNC(=O)N[C@H](C(=O)NCCC[C@H]1CN2C(=NC[C@H]2C)N1CCC(c1ccccc1)c1ccccc1)C(C)O (stereo partly drawn),7.9µM*,.,4%,i,1%,?
COc1ccc(C)cc1NC(=O)C(OC(=O)CNC(=O)c1ccccc1)c1ccccc1 (stereo not drawn),.,.,126µM*,.,.,.
CCCNC(=O)Cn1sc2nc(C)cc(C)c2c1=O,28µM*,-101%[11.4 µM],8%,0%,-2%,1%
SMILES,GCN5L2 inh,RGS4 inhibitor,TDP1 block,RECQ1 helicase,BLM inh,APEX1 inh
CC(=O)c1sc2nc(CSc3nnnn3-c3ccccc3)[nH]c(=O)c2c1C,?,-46%,8%,i,16µM*,3%
O=C(/C=C/c1c(Cl)nc2ccccn12)N1CCN(c2ccccc2F)CC1,-5%,-12%,0%,-10%,-6%,2%
O=c1c2cc(F)ccc2sn1-c1ccc(F)cc1,1.8µM*,-127%,0%,.,.,17%
COc1ccc2cc3cc(C(=O)NCc4ccccn4)oc3nc2c1,-19%,-4%,-6%,2%,-1%,11%
CC(=O)Oc1cc(C(=O)OCC(=O)N2CCc3ccccc3C2)cc(OC(C)=O)c1OC(C)=O,1%,25%,.,.,.,5.3µM*
O=C(Nc1nnc(S(=O)(=O)N2CCCCC2)s1)c1ccc(Cl)cc1,11µM*!,-1%,0%,.,-7%,-10%
O=c1/c(=C/c2ccccn2)sc2nc3ccccc3n12,-4%,4%,4%,-8%,-8%,-2%
Cc1ccc(S(=O)(=O)NC(=O)Nc2ccc(F)c(F)c2)cc1,-3%,-8%,4%,.,-2%,-1%
COc1ccc(O)c(C(=O)c2cc(SCC(=O)O)c3nc4sc5c(c4c(=O)n3c2)CCCC5)c1,?,?,.,i,22µM*,?
O=C(COC(=O)CNC(=O)c1ccccc1)Nc1cc(C(F)(F)F)ccc1Cl,.,.,-1%,.,.,.
Cc1nn(Cc2ccccc2)c(Cl)c1C(=O)NCc1ccc(C)n1C,1%,2%,0%,-1%,-6%,-2%
CC1(C)CC(=O)C2=C(C1)c1c(ccc3ccccc13)NC2c1cc([N+](=O)[O-])cc([N+](=O)[O-])c1O (stereo not drawn),?,-42%,5%,i,22µM*,-5%
C=CCn1c(NC(=O)c2ccccc2Cl)c(C#N)c2nc3ccccc3nc21,1%,-41%,5%,?,1µM*,-5%
O=C(O)CN1C(=O)/C(=C\c2ccccc2OCc2ccc(Cl)cc2Cl)SC1=S,18µM*,?,2%,.,-22%,31%
CCCCCCCCCCCCCCCCn1cc[n+](Cc2ccccc2)c1C,8.9µM*,.,2%,-24%,?,?
Cc1c(-n2c(SCC(C)C)nc3ccccc3c2=O)c(=O)n(-c2ccccc2)n1C,1%,-16%,0%,i,0%,0%
COc1ccc(C2/C=C\CN(C(=O)C3CCCC3)C(C)C(=O)N2Cc2ccc(F)cc2)cc1 (stereo not drawn),.,-14%,9%,-7%,-7%,-7%
COc1ccc(Br)cc1CNc1ccc2[nH]c(=O)[nH]c2c1,-3%,?,8%,i,-6%,1%
COc1ccccc1CCNC(=O)Cc1c(C)c2cc(Cl)c(O)cc2oc1=O,32µM*,-16%,6%,.,3%,.
Cc1ccc(S(=O)(=O)N2CCCC(C(=O)Nc3cccnc3)C2)cc1 (stereo not drawn),-1%,20%,-1%,-15%,-4%,2%
CCc1ccc(OCc2nnc(-c3ccccc3Br)o2)cc1,-11%,-17%,50µM*,.,.,14%
CN(CCOc1ccc(C[C@H](Nc2ccccc2C(=O)c2ccccc2)C(=O)O)cc1)c1ccccn1,32µM*,?,16%[56.1 µM],-8%,-3%,14%
